# Test results taken from PubChem BioAssay (NCI).
# This is part of a sample that, as a whole, favours compounds with a hit. Of some 83,000 tested, about 20% had one in any assay.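 The test compound was applied at a single concentration to cells in 96-well plates for 48 hours, and percent growth was recorded.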 Unmarked numbers belong to inactive results. Calls of active or inactive are those of the source. The calls were made as follows: active = growth percent below 10; inactive = the rest.
# What was measured:
# Assay in all cases: NCI-60 one-dose screen, 48 h (100 = growth as untreated, 0 = no growth, -100 = all killed)
# Details in all cases: 10 µM
# [1] = tested on: DU-145 prostate
# [2] = tested on: K-562 leukemia
# [3] = tested on: MALME-3M melanoma
# [4] = tested on: MDA-MB-231 breast
# [5] = tested on: RXF 393 renal
# [6] = tested on: SF-268 CNS
# [7] = tested on: SF-295 CNS
# [8] = tested on: SF-539 CNS
# [9] = tested on: UACC-257 melanoma
# [10] = tested on: M14 melanoma
Compound,growth [1],growth [2],growth [3],growth [4],growth [5],growth [6],growth [7],growth [8],growth [9],growth [10]
CC1(C)N=C(N)N=C(N)N1c1ccc(Cl)cc1,55.2%,20.1%,63.4%,69%,71%,36.6%,4.05% (active),22.7%,64%,–
CCOC(=O)C1OC1c1ccccc1 (stereo not drawn),107%,103%,103%,111%,112%,97.5%,93.2%,99.4%,106%,–
CCCNC(=O)c1ccc(S(N)(=O)=O)cc1,109%,107%,113%,101%,107%,103%,127%,97.8%,110%,–
Clc1ccc(-c2n[nH]c3c2Cc2ccccc2-3)cc1Cl,130%,92.4%,102%,98%,154%,109%,99.5%,95.6%,-6.12% (active),–
CC(=O)c1c[nH]c2ccccc12,124%,103%,95.2%,114%,104%,113%,100%,105%,104%,–
Cc1cc(C)c(N)c(S(=O)(=O)O)c1,129%,113%,104%,97.8%,133%,115%,104%,84.4%,122%,–
CCC(C#N)(CC)c1ccccc1,109%,97.1%,121%,97.4%,115%,99.3%,113%,113%,104%,–
CN(C)C(=O)Oc1cccc([N+](C)(C)C)c1,113%,104%,131%,91.1%,114%,106%,96.8%,106%,97.8%,–
S=c1[nH]ccn1-c1ccccc1Cl,106%,101%,120%,120%,114%,108%,100%,103%,22.9%,–
CC(C)OC(=O)c1cc(NC(=S)OC(C)C)ccc1Cl,83.8%,73.7%,67.6%,72.7%,35.8%,92%,83.5%,89.6%,78.9%,–
O=C(NC1CCCCC1)OCc1c(COC(=O)NC2CCCCC2)c(-c2ccc(Cl)c(Cl)c2)n2c1CCC2,20.2%,10.5%,31.8%,42.3%,-13.6% (active),29.2%,24.7%,20.1%,66.2%,–
CN(C)c1ccc2oc(=O)c3ccccc3c2c1,105%,109%,97.6%,77.6%,106%,100%,102%,80.4%,106%,–
CC(=O)c1sc2c(c1OC(=O)c1ccc(Cl)cc1Cl)c(=O)n(-c1ccccc1)c(=S)n2-c1ccccc1,44.1%,0.912% (active),-79.2% (active),-41.5% (active),6.34% (active),18.9%,-32.1% (active),-39.6% (active),49%,-76.1% (active)
CC1(C)OC(=O)C(c2ccsc2)C(=O)O1,107%,107%,112%,111%,107%,99.6%,108%,98.9%,104%,106%
CN(C)c1ccc2nc3ccc(=N)cc-3sc2c1,86.7%,20.1%,8.19% (active),11.5%,70.7%,54.2%,86.1%,-11.3% (active),13.9%,24.7%
CCOc1ccc(/C=C/C(=O)c2ccccc2)cc1,95.1%,71.5%,108%,114%,53.4%,85.6%,111%,105%,97.7%,99.7%
Cc1cc(Cc2cc(C)c(N)cc2N)c(N)cc1N,105%,101%,95.2%,83.9%,103%,90.9%,104%,103%,85.3%,101%
CCN(CC)C(=O)/C=C(/C)c1ccccc1,117%,107%,111%,108%,96.7%,104%,100%,107%,110%,104%
N#CC1(Nc2ccc3c4c(cccc24)CC3)CCCCC1,103%,89.7%,93.1%,99.8%,89.8%,97%,98.8%,108%,92.9%,113%
S=c1sc2ccccc2n1CN1CCCCC1,99.8%,124%,86.6%,98.4%,110%,92.5%,102%,105%,104%,100%
Cn1cnc2nc(Cl)nc(Cl)c21,-24% (active),25.5%,55.6%,20.9%,30.6%,22.1%,16.3%,2.85% (active),60%,-15.6% (active)
Cc1cc(=O)n(-c2ccc(F)cc2)[nH]1,109%,99.1%,102%,105%,93.5%,101%,86.8%,90.8%,103%,108%
O=c1c2ccccc2c(Br)c(Br)c2ccccc12,114%,52.6%,94.7%,115%,48%,110%,99.4%,98.6%,66.2%,5.89% (active)
CC(=O)N(C)c1ccc([N+](=O)[O-])cc1,122%,111%,144%,102%,102%,116%,107%,106%,110%,108%
O=C(c1ccccc1)C1CCC1,117%,99.3%,117%,98.3%,109%,100%,104%,103%,102%,108%
O=[N+]([O-])c1cccc(C(F)(F)F)c1,120%,119%,135%,98%,98.7%,102%,101%,102%,97.3%,97.9%
O=C(O)/C=C/c1ccc2c(c1)CCC2,118%,86.9%,121%,118%,106%,116%,98.9%,106%,97.8%,106%
COc1cc2cc(c1Cl)N(C)C(=O)C[C@H](OC(=O)[C@H](C)N(C)C(C)=O)[C@]1(C)O[C@H]1[C@H](C)[C@@H]1C[C@@](O)(NC(=O)O1)[C@H](OC)C=C/C=C(\C)C2,-40.4% (active),-2.18% (active),33.7%,-13.1% (active),13.3%,23.5%,-13.8% (active),-23.5% (active),12.4%,-26.2% (active)

Compound,growth [1],growth [2],growth [3],growth [4],growth [5],growth [6],growth [7],growth [8],growth [9],growth [10]
Cc1c(O)cccc1O,124%,88.2%,156%,96.5%,77.7%,112%,98.2%,103%,108%,105%
Cc1cc(C)cc(NCCC#N)c1,114%,102%,164%,106%,448%,105%,103%,104%,124%,117%
O=S(=O)(O)c1cc(O)c2c(N=Cc3ccccc3O)c(S(=O)(=O)O)ccc2c1,109%,96.7%,97.9%,127%,105%,102%,81.9%,94.3%,111%,94.4%
COc1cc(C2NC(=O)C(C#N)=C(Nc3cccc(C)c3)S2)ccc1O (stereo not drawn),122%,93.8%,108%,99.2%,103%,109%,101%,90.4%,-2.62% (active),101%
N#CCc1ccc([N+](=O)[O-])cc1,113%,114%,148%,100%,113%,106%,95.3%,101%,74%,101%
COc1cc2cc(OC(C)=O)c3cc4c(cc3c2c(OC)c1OC)OCO4,98.8%,107%,98.4%,108%,94.6%,97.9%,93%,103%,105%,96.5%
O=[N+]([O-])c1ccccc1N=Nc1ccc(O)cc1O,117%,120%,109%,119%,121%,118%,107%,113%,103%,110%
CSC(=N\N=C\c1ccc(N(C)C)cc1)/N=C/N(C)C,117%,111%,104%,106%,95.1%,111%,84.6%,96%,100%,104%
N#Cc1ccc(OC(=O)Nc2ccc(Cl)c(Cl)c2)cc1,72.3%,44%,72.9%,93%,91.5%,94.4%,41.4%,91.5%,86.2%,76.6%
O=C(O)c1ccnc(Br)c1,111%,109%,107%,115%,106%,107%,100%,97.5%,104%,107%
CCOC(=O)CNN,98.6%,79.5%,103%,107%,108%,103%,102%,108%,97%,107%
O=C1C=C(O)C(=O)C=C1O,119%,103%,144%,104%,150%,101%,115%,98.7%,107%,104%
CCCCOC(OCCCC)c1ccccc1,112%,107%,132%,112%,128%,96.5%,111%,91.8%,109%,113%
COc1ccc(OC)c(/C=C2\CCc3ccccc3C2=O)c1,55.5%,18.3%,63.4%,52.9%,60.3%,56.3%,32%,26%,75.3%,15%
S=c1nn[nH]c2ccccc12,120%,99%,148%,93.4%,114%,110%,113%,105%,108%,102%
N#CCCN(CCCN1CCOCC1)CN1C(=O)c2ccccc2C1=O,109%,91.6%,87.6%,113%,98%,115%,98.6%,110%,107%,125%
C[N+](C)=c1ccc2nc3c(cc(Nc4ccccc4)c4ccccc43)oc-2c1,55.4%,38.5%,28.2%,47%,69.2%,80.3%,59.5%,74.3%,38.6%,33.9%
O=C(/C=C\c1ccc(O)cc1)c1ccccc1,101%,99.2%,82.7%,92.4%,110%,90%,110%,92.3%,98%,72.8%
Cc1nc2c(ccc3ccccc32)s1,123%,115%,110%,107%,116%,116%,104%,100%,101%,98.5%
O=c1cc(-c2ccccc2)[nH]c2c1CCCC2,21.2%,23.2%,31.6%,33.8%,-21.7% (active),57.3%,18.1%,3.77% (active),46.9%,8.23% (active)
COC(=O)c1ccccc1Br,102%,111%,98.5%,112%,110%,101%,95.1%,102%,114%,88.9%
CCCCC/C=N/Nc1nc(C)cc(=O)[nH]1,114%,105%,103%,95.2%,105%,107%,88.8%,108%,93.1%,106%
N=c1c(C(=O)OCc2ccccc2)ncc(CCl)n1O,102%,109%,113%,95.8%,94.9%,94.9%,124%,104%,81.8%,94.1%
O=c1[nH]cc(Cl)cc1O,96.8%,48%,91.2%,77.8%,107%,79%,82.4%,96%,92.3%,86.6%
O=C(O)C(O)c1ccccc1 (stereo not drawn),106%,111%,99.9%,107%,102%,98.8%,107%,94%,102%,97.8%
CC(=O)c1cc2c(cc1F)C(C)(C)CCC2(C)C,108%,96.2%,123%,103%,113%,95.4%,120%,96.2%,96.3%,98.9%
O=[N+]([O-])c1ccc(S(=O)(=O)NN=C2CCCCC2)cc1,121%,111%,101%,108%,117%,116%,97.8%,109%,95.6%,106%
